Source: PubChem BioAssay (NCATS)
Results filed as inconclusive are left out. The source made the active and inactive calls. Unless noted, the call rests on the fitted dose curve; in most records, active means well fitted curve in the direction sought with a large enough effect; inconclusive means small, poorly fitted or top-dose-only effect, or another doubt; inactive means no such curve, though single readings can be large; an effect the other way counts as inactive or inconclusive.

Key:
[1] = qHTS assay for small molecule antagonists of peroxisome proliferator-activated receptor delta signaling (AID 588535); settings: HEK293T PPARd-UAS-bla, beta-lactamase FRET ratio, 18 h; 460 nm channel;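 further: cells co-treated with a PPAR-delta agonist as stimulator during compound exposure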
How it was run: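 Cell-based beta-lactamase assay in antagonist mode: 4000 HEK293T PPAR-delta-UAS-bla cells per well, 5 hr preincubation then 18 hr compound incubation at 37 C. IC50 obtained by Hill equation fitting.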

[2] = target: Vitamin D3 receptor (Homo sapiens) (UniProt P11473); assay: qHTS assay for small molecule agonists of vitamin D receptor signaling (AID 588543; calls by dose curve;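 further: 0% = DMSO basal and 100% = reference agonist control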)
Sequence of Vitamin D3 receptor (Homo sapiens) (P11473 whole entry, looked up): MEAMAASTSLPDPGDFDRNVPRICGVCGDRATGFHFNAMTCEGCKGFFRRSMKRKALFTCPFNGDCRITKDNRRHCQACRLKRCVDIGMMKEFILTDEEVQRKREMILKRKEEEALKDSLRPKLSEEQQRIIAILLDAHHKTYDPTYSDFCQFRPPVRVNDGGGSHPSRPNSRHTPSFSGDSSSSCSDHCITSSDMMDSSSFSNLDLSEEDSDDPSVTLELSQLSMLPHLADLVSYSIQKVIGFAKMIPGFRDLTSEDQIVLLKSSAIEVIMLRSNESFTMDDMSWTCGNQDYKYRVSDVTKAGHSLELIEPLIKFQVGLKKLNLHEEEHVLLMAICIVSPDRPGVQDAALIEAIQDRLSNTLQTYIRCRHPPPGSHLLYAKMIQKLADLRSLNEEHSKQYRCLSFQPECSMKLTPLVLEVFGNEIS
How it was run: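 Agonist-mode beta-lactamase reporter: HEK293T VDR-UAS-bla cells in charcoal-stripped 2% FBS, compound series 16 h 37 C, CCF4 2 h RT. EC50 from Hill fit, scaled against DMSO and 50 nM calcitriol control.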

[3] = qHTS assay for small molecule agonists of retinoid X receptor alpha signaling (AID 588544; calls by dose curve;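 on activation: 0% = DMSO basal wells and 100% = reference agonist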); settings: HEK293T RXRa-UAS-bla, beta-lactamase reporter, 18 h; 530 nm emission
[4] = target: Retinoic acid receptor RXR-alpha (Homo sapiens) (UniProt P19793); assay: as above
Sequence of Retinoic acid receptor RXR-alpha (Homo sapiens) (P19793 whole entry, looked up): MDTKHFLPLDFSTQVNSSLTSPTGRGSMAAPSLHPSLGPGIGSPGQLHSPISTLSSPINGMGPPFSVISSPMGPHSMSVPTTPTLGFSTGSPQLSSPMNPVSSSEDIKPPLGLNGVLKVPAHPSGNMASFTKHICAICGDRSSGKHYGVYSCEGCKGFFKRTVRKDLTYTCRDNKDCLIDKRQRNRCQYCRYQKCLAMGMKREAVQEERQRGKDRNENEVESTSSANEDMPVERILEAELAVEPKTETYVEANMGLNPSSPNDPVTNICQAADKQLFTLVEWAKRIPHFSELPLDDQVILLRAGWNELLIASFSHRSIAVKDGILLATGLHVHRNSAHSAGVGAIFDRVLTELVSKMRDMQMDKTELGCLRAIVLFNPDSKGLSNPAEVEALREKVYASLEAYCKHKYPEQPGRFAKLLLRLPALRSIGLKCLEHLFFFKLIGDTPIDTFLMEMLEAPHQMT

[5] = target: Thyroid hormone receptor beta (Homo sapiens) (UniProt P10828); assay: qHTS assay for small molecule agonists of thyroid hormone receptor beta signaling (AID 588545; calls by dose curve;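 further: 0% = DMSO only and 100% = 10 nM T3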)
Sequence of Thyroid hormone receptor beta (Homo sapiens) (P10828 whole entry, looked up): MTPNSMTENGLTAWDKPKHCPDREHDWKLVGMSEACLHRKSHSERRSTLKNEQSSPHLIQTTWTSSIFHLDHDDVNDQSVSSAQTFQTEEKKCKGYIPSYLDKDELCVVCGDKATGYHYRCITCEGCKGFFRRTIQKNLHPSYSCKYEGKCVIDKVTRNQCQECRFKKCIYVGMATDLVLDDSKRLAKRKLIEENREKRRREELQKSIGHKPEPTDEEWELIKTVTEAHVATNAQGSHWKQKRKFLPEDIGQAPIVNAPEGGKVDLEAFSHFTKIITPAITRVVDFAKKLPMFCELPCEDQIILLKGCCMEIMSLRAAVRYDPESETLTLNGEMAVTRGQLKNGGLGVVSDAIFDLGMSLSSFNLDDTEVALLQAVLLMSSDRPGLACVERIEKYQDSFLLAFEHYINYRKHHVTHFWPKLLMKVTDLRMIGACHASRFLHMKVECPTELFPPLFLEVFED
How it was run: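 Beta-lactamase reporter activity under TR response element control is measured in HEK 293 cells after 18 hrs compound exposure. Signal is ratiometric CCF4 fluorescence, 460/530 nm.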

[6] = qHTS assay for small molecule antagonists of retinoid X receptor alpha signaling (AID 588546; active means well fitted inhibition curve with a large enough effect in the signal ratio, with a control signal flat, not every such curve was filed as active; the % refers to the signal ratio;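 further: cells stimulated with 9-cis-retinoic acid as agonist; on the % scale 0 is the no-effect control and ±100 the full control effect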); settings: HEK293T RXRa-UAS-bla, beta-lactamase ratio, antagonist mode; measured here: W530 green channel, cytotoxicity proxy
How it was run: (§1)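 Beta-lactamase reporter inhibition, read as CCF4 fluorescence ratio (ex 405, em 460/530 nm) after 2 h at RT. HEK293T UAS-bla cells, 2500/well, were stimulated with 9-cis-RA at 500 or 100 nM final alongside test compound for 18 h at 37 C.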

[7] = target: Retinoic acid receptor RXR-alpha (Homo sapiens) (UniProt P19793); assay: as above; settings: HEK293T RXRa-UAS-bla, beta-lactamase ratio, antagonist mode
How it was run: as §1

[8] = target: Thyroid hormone receptor beta (Homo sapiens) (UniProt P10828); assay: qHTS assay for small molecule antagonists of thyroid hormone receptor beta signaling (AID 588547; active means well fitted inhibition curve with a large enough effect in the signal ratio, with a control signal flat, not every such curve was filed as active; the % refers to the signal ratio;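 further: cells stimulated with 0.4 nM T3 agonist during compound exposure; series mostly up to about 77 µM; on the % scale 0 is the no-effect control and ±100 the full control effect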); settings: TR-UAS-bla HEK293, beta-lactamase ratio, antagonist mode, 18 h
How it was run: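 Inhibition of T3-driven (0.4nM final) beta-lactamase reporter activity was measured over 0.59 nM to 92 uM compound after 18 h at 37 C. The cells were GripTite HEK293 TR-UAS-bla in charcoal/dextran-stripped serum, with CCF4 ratio read-out and IC50 from Hill fits.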

[9] = qHTS assay for small molecule activators of the p53 signaling pathway (AID 651743; active means well fitted activation curve with a large enough effect in the signal ratio, not every such curve was filed as active; the % refers to the signal ratio; further: series mostly up to about 92 µM; % of control where 0% means no effect); settings: HCT-116 p53RE-bla, beta-lactamase FRET ratio, 16 h; activation: stronger effect = higher value
How it was run: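 Screen for p53 pathway agonists uses stably transfected p53RE-bla HCT-116 cells, 4,000 per well, treated 16 h at 37 C with compounds in DMSO.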

[10] = qHTS assay for environmental chemicals that activate the Aryl hydrocarbon Receptor (AhR) signaling pathway (AID 651777); settings: 1A2-DRE human hepatoma cells, luciferase, 24 h; activation: stronger effect = higher value; further: % of control where 0% means no effect; nearly all actives have a fitted effect of over 15% in size
How it was run: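 1A2-DRE human hepatoma reporter line; 1,200 cells/well; cmpd or DMSO 24 h, 37 C/5% CO2; One-Glo 30 min RT; luciferase lum.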

[11] = target: Peroxisome proliferator-activated receptor alpha (Homo sapiens) (UniProt Q07869); assay: qHTS assay for small molecule agonists of the peroxisome proliferator-activated receptor alpha (PPARalpha) signaling pathway (AID 651778); settings: PathHunter PPARalpha complementation, chemiluminescence, 6 h; max response: stronger effect = higher value; further: % of control where 0% means no effect
Sequence of Peroxisome proliferator-activated receptor alpha (Homo sapiens) (Q07869 whole entry, looked up): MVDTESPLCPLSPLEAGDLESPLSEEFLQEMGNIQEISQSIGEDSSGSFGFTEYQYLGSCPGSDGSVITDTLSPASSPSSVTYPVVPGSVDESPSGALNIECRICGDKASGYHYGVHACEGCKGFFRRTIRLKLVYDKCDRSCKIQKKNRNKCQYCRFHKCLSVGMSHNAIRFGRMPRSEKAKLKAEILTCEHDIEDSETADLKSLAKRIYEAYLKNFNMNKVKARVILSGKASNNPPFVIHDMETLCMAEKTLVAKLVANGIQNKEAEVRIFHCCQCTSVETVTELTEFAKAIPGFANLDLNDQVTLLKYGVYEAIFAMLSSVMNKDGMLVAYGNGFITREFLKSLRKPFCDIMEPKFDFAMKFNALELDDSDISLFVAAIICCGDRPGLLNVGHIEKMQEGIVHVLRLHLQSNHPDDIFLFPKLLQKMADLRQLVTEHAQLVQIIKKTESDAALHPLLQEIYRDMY
How it was run: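 Chemiluminescence from complemented enzyme reported PPARalpha activation in cells after 6 hr of compound treatment at 37 C. The detection reagent was incubated for 60 min at room temperature, and compounds were scored as agonists.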

[12] = qHTS assay for small molecule agonists of the antioxidant response element (ARE) signaling pathway measured by Nrf2-dependant transcriptional activity (AID 720636; active means well fitted curve in the direction sought with a large enough effect in the repeat runs; an effect the other way counts as inactive or inconclusive;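 further: HepG2 cells with an ARE-driven luciferase reporter; % of control where 0% means no effect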)
How it was run: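 Cells: ARE-luc HepG2 with Nrf2-responsive luciferase. Medium contained 1% dialyzed FBS. Compound exposure lasted 16 hr at 37 C and 5% CO2, followed by ONE-Glo luciferase detection.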

[13] = qHTS assay for small molecule agonists of the antioxidant response element (ARE) signaling pathway measured by Nrf2-dependant transcriptional activity - cell viability counter screen (AID 720653; active means well fitted curve in the direction sought with a large enough effect in the repeat runs; an effect the other way counts as inactive or inconclusive; further: on the % scale 0 is the no-effect control and ±100 the full control effect); settings: ARE-bla HepG2 viability, CellTiter-Glo ATP luminescence, 16 h; max response: stronger effect = lower value
How it was run: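 Cytotoxicity counter screen: intracellular ATP quantified by CellTiter-Glo luminescence in the same ARE-bla HepG2 plates, after 16 h compound exposure and a 2 h beta-lactamase substrate step.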

[14] = qHTS assay for cell viability of HEK293 cells (AID 743288); settings: ATP luminescence (CellTiter-Glo), 18 h; max response: stronger effect = lower value; further: on the % scale 0 is the no-effect control and ±100 the full control effect; nearly all actives have a fitted effect of over 50% in size
How it was run: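 Total intracellular ATP, measured with a luciferase-coupled reagent, indicates the number of viable HEK293 cells. Exposure to test chemicals lasts 18 h at 37 C in 1,536-well format at 2,000 cells/well.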

[15] = qHTS assay for cell viability of the p53RE-bla HCT-116 cell line (AID 743292); further: on the % scale 0 is the no-effect control and ±100 the full control effect; nearly all actives have a fitted effect of over 55% in size
How it was run: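 HCT-116 p53RE-bla cells seeded 4,000/well; 5 h at 37 C; compound (DMSO) added; 16 h at 37 C; CellTiter-Glo added, 30 min RT; luminescence read.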

[16] = target: Nuclear receptor subfamily 1 group I member 2 (Rattus norvegicus) (UniProt Q9R1A7); assay: qHTS assay for small molecule activators of the rat pregnane X receptor (rPXR) signaling pathway (AID 651751; call rule not given here; further: 0% is about no effect); settings: rPXR reporter cells, luciferase (One-Glo), 24 h
Sequence of Nuclear receptor subfamily 1 group I member 2 (Rattus norvegicus) (Q9R1A7 whole entry, looked up): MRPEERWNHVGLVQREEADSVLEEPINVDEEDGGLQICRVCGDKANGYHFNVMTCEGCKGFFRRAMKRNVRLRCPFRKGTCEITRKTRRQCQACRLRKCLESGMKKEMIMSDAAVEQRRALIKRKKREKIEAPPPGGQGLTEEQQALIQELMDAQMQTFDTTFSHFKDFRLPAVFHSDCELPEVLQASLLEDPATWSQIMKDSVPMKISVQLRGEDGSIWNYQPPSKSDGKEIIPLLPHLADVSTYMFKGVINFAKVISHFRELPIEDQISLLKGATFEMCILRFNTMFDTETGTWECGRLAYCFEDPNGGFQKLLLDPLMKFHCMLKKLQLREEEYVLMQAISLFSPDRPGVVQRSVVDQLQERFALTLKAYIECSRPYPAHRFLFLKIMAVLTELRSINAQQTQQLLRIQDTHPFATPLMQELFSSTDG

[17] = qHTS assay for small molecule activators of the human pregnane X receptor (PXR) signaling pathway (AID 720659; call rule not given here; further: 0% is about no effect)
[18] = target: Estrogen receptor (Homo sapiens) (UniProt P03372); assay: qHTS assay for small molecule agonists of estrogen receptor alpha signaling (AID 588514; calls by dose curve;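 further: 0% = vehicle only and 100% = reference agonist; nearly all actives have a fitted effect of over 70% in size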)
Sequence of Estrogen receptor (Homo sapiens) (P03372 whole entry, looked up): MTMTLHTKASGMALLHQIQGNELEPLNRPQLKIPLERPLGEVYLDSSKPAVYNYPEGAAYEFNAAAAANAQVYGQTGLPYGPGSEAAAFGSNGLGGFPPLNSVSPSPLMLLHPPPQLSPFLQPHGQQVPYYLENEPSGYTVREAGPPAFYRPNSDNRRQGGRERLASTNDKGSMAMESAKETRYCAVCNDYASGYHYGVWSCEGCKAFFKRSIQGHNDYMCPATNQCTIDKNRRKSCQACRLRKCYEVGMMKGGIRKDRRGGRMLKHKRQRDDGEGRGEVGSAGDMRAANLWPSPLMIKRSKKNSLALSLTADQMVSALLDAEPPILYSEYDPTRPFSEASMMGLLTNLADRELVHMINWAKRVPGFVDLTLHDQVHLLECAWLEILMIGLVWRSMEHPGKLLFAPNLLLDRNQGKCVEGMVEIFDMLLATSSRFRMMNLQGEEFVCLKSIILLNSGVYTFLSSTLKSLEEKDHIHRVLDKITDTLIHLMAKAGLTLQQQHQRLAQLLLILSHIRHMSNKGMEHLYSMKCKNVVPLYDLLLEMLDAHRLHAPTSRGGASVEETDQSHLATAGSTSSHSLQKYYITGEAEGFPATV
How it was run: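 ER-alpha-UAS-bla GripTite HEK 293 cells in medium with 2% charcoal/dextran-treated FBS were treated with compound titrations at 37 C for 18 hrs; beta-lactamase reporter read by CCF4 fluorescence after 2 hrs at RT.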

[19] = target: Peroxisome proliferator-activated receptor gamma (Homo sapiens) (UniProt P37231); assay: qHTS assay for small molecule agonists of peroxisome proliferator-activated receptor gamma signaling (AID 588536; active means well fitted curve in the direction sought with a large enough effect in the signal ratio, with a control signal flat, not every such curve was filed as active; the % refers to the signal ratio;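 further: 0% = DMSO basal wells and 100% = rosiglitazone at 2 µM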)
Sequence of Peroxisome proliferator-activated receptor gamma (Homo sapiens) (P37231 whole entry, looked up): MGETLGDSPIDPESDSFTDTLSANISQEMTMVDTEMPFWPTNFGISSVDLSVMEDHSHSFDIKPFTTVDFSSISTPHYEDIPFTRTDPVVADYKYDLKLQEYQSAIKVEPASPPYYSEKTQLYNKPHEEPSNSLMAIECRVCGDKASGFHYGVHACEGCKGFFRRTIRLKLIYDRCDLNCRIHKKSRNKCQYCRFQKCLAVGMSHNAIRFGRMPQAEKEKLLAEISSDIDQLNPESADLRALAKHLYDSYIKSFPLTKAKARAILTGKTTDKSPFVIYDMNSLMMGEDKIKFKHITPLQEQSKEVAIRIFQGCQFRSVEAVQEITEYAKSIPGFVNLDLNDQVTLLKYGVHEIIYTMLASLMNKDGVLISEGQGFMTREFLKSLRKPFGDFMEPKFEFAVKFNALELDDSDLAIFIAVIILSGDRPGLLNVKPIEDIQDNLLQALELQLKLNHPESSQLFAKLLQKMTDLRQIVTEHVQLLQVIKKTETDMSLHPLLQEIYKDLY
How it was run: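 PPAR-gamma-UAS-bla HEK293 cells in medium with 1% charcoal/dextran-treated FBS were exposed to compounds for 16 h at 37 C. Beta-lactamase activity was read with CCF4 substrate (405 nm excitation, 460/530 nm emission).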

[20] = target: Peroxisome proliferator-activated receptor gamma (Homo sapiens) (UniProt P37231); assay: qHTS assay for small molecule antagonists of peroxisome proliferator-activated receptor gamma signaling (AID 588537; active means well fitted inhibition curve with a large enough effect in the signal ratio, with a control signal flat, not every such curve was filed as active; the % refers to the signal ratio;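 further: reporter cells co-stimulated with 50 nM rosiglitazone agonist during compound treatment; % of control where 0% means no effect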)
How it was run: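 Inhibitors of agonist-stimulated UAS-bla reporter activity were sought in HEK293 cells; rosiglitazone (50 nM) defined full signal and DMSO baseline. Curves fitted to Hill model gave IC50 and efficacy.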

Structure (SMILES)	max response [1]	outcome [2]	max response [3]	Potency [4]	Potency [5]	max response [6]	max response [7]	activity change % (negative = inhibition) [8]	activation [9]	activation [10]	max response [11]	Potency [12]	max response [13]	max response [14]	Potency [15]	max response [16]	outcome [17]	Potency [18]	outcome [19]	Potency [20]
CC(=O)OC1CCC(C(C)(C)C)CC1 (configuration not stated)	-10.4%	inactive	-2.86%	inactive	inactive	-1.04%	-6.71% (inactive)	5.89% (inactive)	-2.06% (inactive)	3.13% (inactive)	-0.283% (inactive)	inactive	0.584% (inactive)	-10.3% (inactive)	inactive	4.95% (inactive)	inactive			
O=[N+]([O-])C(CO)(CO)CO	26.9%	inactive	-11.5%	inactive	inactive	-5.31%	4.16% (inactive)			-1.19% (inactive)		inactive	-10% (inactive)	-13.7% (inactive)	inactive	0.128% (inactive)	inactive	inactive	inactive	inactive
COC(=O)c1ccc(C(=O)OC)cc1		inactive	-4.51%	inactive	inactive	-0.742%	-16.3% (inactive)		-5.18% (inactive)	2.27% (inactive)	-0.437% (inactive)	inactive	-4.69% (inactive)	-3.92% (inactive)	inactive	2.11% (inactive)		inactive	inactive	inactive
CCCCOCCOCCOCCO	-4.48%	inactive	-9.78%	inactive	inactive	1.39%	-1.08% (inactive)	-0.828% (inactive)	2.9% (inactive)	1.2% (inactive)		inactive	5.3% (inactive)	-2.85% (inactive)	inactive	2.44% (inactive)	inactive	inactive	inactive	inactive
CCCCCCCCCCCCCCCCN(C)C	-16.5%		-18.2%	inactive	inactive	-9.65%	-24.8% (inactive)		-1.17% (inactive)	0.752% (inactive)	-0.399% (inactive)	inactive	-13% (inactive)	-6.67% (inactive)	inactive	2.85% (inactive)	inactive			
O=S(=O)(O)c1cc(S(=O)(=O)O)c2c(N=Nc3ccccc3)c(O)ccc2c1	-19.3%		-6.55%	inactive	inactive			-8.36% (inactive)	-0.0659% (inactive)	0.18% (inactive)	-5.78% (inactive)	inactive	-9.68% (inactive)	-12.7% (inactive)	inactive	3.04% (inactive)				
COc1ccc(OC)c(OC)c1		inactive	-0.39%	inactive	inactive	-10%	2.37% (inactive)	7.13% (inactive)	-1.46% (inactive)	0.552% (inactive)	0.14% (inactive)	inactive	7.1% (inactive)	-1.79% (inactive)		3.06% (inactive)	inactive		inactive	inactive
CC(C)OB(OC(C)C)OC(C)C		inactive	-15.5%	inactive		-7.32%	0.387% (inactive)		0.574% (inactive)	9.09% (inactive)		inactive	-7.65% (inactive)	-7.12% (inactive)	inactive	0.348% (inactive)	inactive	inactive	inactive	inactive
CC1(C)C(=O)N(Cl)C(=O)N1Cl		inactive	-24.2%	inactive	inactive	1.31%		-0.904% (inactive)	-0.829% (inactive)	0.743% (inactive)	-0.353% (inactive)	inactive	-14.6% (inactive)	-4.37% (inactive)	inactive	-0.522% (inactive)	inactive	inactive	inactive	inactive
c1cc(-c2ccncc2)ccn1		inactive	22%	inactive	inactive	17.1%	-37.6% (inactive)	-17.5% (inactive)	-5.33% (inactive)	0.354% (inactive)	0.638% (inactive)	inactive	-5.96% (inactive)	-10.3% (inactive)	inactive	-2.25% (inactive)	inactive	inactive	inactive	inactive
Cc1ccc(C(C)(C)C)c(O)c1		inactive	-12.1%	inactive	inactive	-16%	-3.16% (inactive)		-4.17% (inactive)	1.48% (inactive)	-0.656% (inactive)	inactive	6.52% (inactive)	-6.81% (inactive)	inactive	1.73% (inactive)			inactive	inactive
CCOC(=O)COc1cc(-n2ncc(C(F)(F)F)c(C)c2=O)c(F)cc1Cl	-4.58%	inactive	9.89%	inactive	inactive			-20.3% (inactive)	2.36% (inactive)	-2.83% (inactive)	-2.22% (inactive)	inactive	9.1% (inactive)	2.7% (inactive)		-8.22% (inactive)	inactive		inactive	inactive
O=S(=O)(O)c1ccc(N=Nc2c(O)ccc3cc(S(=O)(=O)O)ccc23)cc1	-5.34%	inactive	-4.64%	inactive	inactive	-15.1%	-6.14% (inactive)	-13.9% (inactive)		-1.77% (inactive)	-7.14% (inactive)	inactive	-22.3% (inactive)	-13.8% (inactive)	inactive	-7.92% (inactive)	inactive	inactive		
